Compound activity deposited in PubChem by Broad Institute.
The sample as a whole holds a higher share of hits than the screen did.
NOMO-1 viab – STK33 inhibitor candidate reducing NOMO-1 cell viability. 7.5% of 37,000 active. AID 2330. NOMO-1 AML viability, CellTiter-Glo luminescence, 72 h. inhibition, % (no concentration beside the values); in the data active = inhibition above about 80%
PD-1 reversal – reversal of PD-1 mediated T-cell inhibition; 29,000 tested, under 10 active; AID 2316; primary human CD4 T cells, PD-L1 beads, CellTiter-Glo 96 h; activation, % (concentration not given with the values); call rule not given here;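 also: 0% = median vehicle wells and 100% = positive control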
STK33 kin inh – blocks human STK33 kinase activity | Q9BYT3 | ADP-Glo luminescence, MBP substrate | inhibition, % at 12.5 µM | 0.44% of 27,000 active; in the data active = inhibition above about 20%
Target sequence (Q9BYT3 whole entry, looked up): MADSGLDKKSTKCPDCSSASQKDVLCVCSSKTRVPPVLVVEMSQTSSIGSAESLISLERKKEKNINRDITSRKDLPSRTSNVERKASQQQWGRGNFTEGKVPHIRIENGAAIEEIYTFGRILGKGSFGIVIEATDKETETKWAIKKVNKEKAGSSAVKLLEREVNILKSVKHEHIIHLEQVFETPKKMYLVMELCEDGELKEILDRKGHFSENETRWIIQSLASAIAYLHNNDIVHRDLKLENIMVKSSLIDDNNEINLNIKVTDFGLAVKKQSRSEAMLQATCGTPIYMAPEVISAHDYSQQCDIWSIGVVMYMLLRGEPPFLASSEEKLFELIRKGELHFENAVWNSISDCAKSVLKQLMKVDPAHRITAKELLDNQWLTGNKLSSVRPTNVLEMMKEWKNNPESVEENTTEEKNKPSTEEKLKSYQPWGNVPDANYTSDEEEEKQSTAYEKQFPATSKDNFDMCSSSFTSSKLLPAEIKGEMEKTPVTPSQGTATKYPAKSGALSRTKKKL
An asterisk follows results filed as active; ? = inconclusive; / = no result given.

SMILES | NOMO-1 viab | PD-1 reversal | STK33 kin inh
CC(C)NC(=O)N(C)C[C@@H]1Oc2c(NC(=O)Nc3ccc(C(F)(F)F)cc3)cccc2C(=O)N([C@H](C)CO)C[C@@H]1C | 116.5* | -4.8 | /
O=C(NCc1cccnc1)c1cc2cc(Cl)ccc2oc1=O | 2.4 | 0.6 | -1.6
CC(=O)c1c(C)nn(CC(O)COc2ccc3c(c2)CCC3)c1C (stereo not given) | 55.0 | -2.3 | -0.4
C[C@H](CO)N1C[C@H](C)[C@@H](CN(C)Cc2ccc(Oc3ccccc3)cc2)Oc2c(NC(=O)Nc3ccc(C(F)(F)F)cc3)cccc2C1=O | 96.9* | / | /
COC(=O)C1=CO[C@@H](O[C@@H]2O[C@H](CO)[C@@H](O)[C@H](O)[C@H]2O)[C@H]2[C@@H]1C=CC21C=C([C@H](C)OC(=O)/C=C/c2ccc(O)cc2)C(=O)O1 (stereo not given in full) | 9.5 | -0.8 | -2.6
CNC(=O)CN(c1ccc(C)cc1)S(=O)(=O)c1ccc(Cl)cc1 | 34.4 | 2.3 | -0.6
CC(=O)Oc1ccc2ccc3ccc(OC(C)=O)c4ccc1c2c34 | 126.8* | -5.8 | /
CNCCNS(=O)(=O)c1cccc2cnccc12 | 14.0 | -0.8 | 22.2*
CCOC(=O)c1c(O)c(O)c(C(=O)OCC)n1-c1ccc(OC)cc1 | 26.3 | -0.2 | /
Cc1ccc(S(=O)(=O)N(C)C[C@@H]2Oc3ccc(NC(=O)Nc4ccc(C(F)(F)F)cc4)cc3CC(=O)N([C@@H](C)CO)C[C@@H]2C)cc1 | 115.3* | -6.8 | 3.2
O=C(CC(O)(CC(=O)OCc1ccc(O[C@@H]2O[C@H](CO)[C@@H](O)[C@H](O)[C@H]2O)cc1)C(=O)OCc1ccc(O[C@@H]2O[C@H](CO)[C@@H](O)[C@H](O)[C@H]2O)cc1)OCc1ccc(O[C@@H]2O[C@H](CO)[C@@H](O)[C@H](O)[C@H]2O)cc1 | 9.7 | -0.3 | -4.8
C[C@@H]1CN([C@@H](C)CO)C(=O)c2cc(NC(=O)Cc3cn(C)c4ccccc34)ccc2O[C@@H]1CN(C)Cc1ccc(C(=O)Nc2ccccc2N)cc1 | 99.4* | -3.5 | /
COc1ccc2c(c1OC)C(=O)O[C@@H]2[C@H]1c2c(cc3c(c2OC)OCO3)CCN1C | 31.5 | 1.1 | 0.0
COc1ccc(C(=O)CC(C#Cc2ccccc2)CC(=O)c2ccc(OC)cc2)cc1 | 37.7 | 0.4 | /
C[C@H]1CN([C@@H](C)CO)C(=O)Cc2cc(NC(=O)Nc3cccc4ccccc34)ccc2O[C@@H]1CN(C)Cc1ccc(-c2ccccc2)cc1 | 96.0* | -0.2 | /
COC(=O)c1ccccc1NC(=O)CN(c1ccc(I)cc1)S(C)(=O)=O | 16.3 | 1.2 | -0.3
C[C@@H]1CN([C@H](C)CO)C(=O)Cc2cc(NS(=O)(=O)c3ccc(F)cc3)ccc2O[C@H]1CN(C)Cc1ccc(C(F)(F)F)cc1 | 127.2* | -2.9 | 5.1
c1ccc(C2C3=C(CCCC3)SC3=C2CCCC3)cc1 | 98.1* | -0.6 | /
C[C@@H]1CN([C@H](C)CO)C(=O)Cc2cc(NC(=O)Nc3ccc(C(F)(F)F)cc3)ccc2O[C@H]1CN(C)S(=O)(=O)c1ccc(F)cc1 | 5.9 | 0.7 | -1.2
C[C@@H]1CCCCO[C@@H](CN(C)S(=O)(=O)c2ccc(Cl)cc2)[C@@H](C)CN([C@H](C)CO)C(=O)c2cc(NS(=O)(=O)c3ccc(Cl)cc3)ccc2O1 | 90.7* | / | 0.0
CC(C)c1ccc(N2C=Nc3ccc(C(C)C)cc3C2)cc1 | 114.6* | -1.6 | /
Cc1cc(C)c2c(n1)sc1c(Sc3nnc(-c4ccncc4)o3)ncnc12 | 14.9 | -0.8 | /
Cc1cc(S(=O)(=O)N2CCC(NC(=O)Cc3ccccc3)CC2)c(Cl)cc1Cl | 32.8 | -1.5 | /
C[C@H](CO)N1C[C@H](C)[C@@H](CN(C)Cc2ccc(Cl)c(Cl)c2)Oc2ccc(NC(=O)Nc3ccc(C(F)(F)F)cc3)cc2C1=O | 64.6 | / | /
CC(C)=CCc1c(O[C@@H]2O[C@H](CO)[C@@H](O)[C@H](O)[C@H]2O)cc(O)c2c1O[C@H](c1ccc(O)cc1)CC2=O | 25.0 | -1.3 | 12.2
SMILES | NOMO-1 viab | PD-1 reversal | STK33 kin inh
C[C@@H]1CN([C@H](C)CO)C(=O)c2cccc(NC(=O)c3ccncc3)c2O[C@H]1CN(C)Cc1ccc(C(=O)Nc2ccccc2N)cc1 | 35.4 | -0.5 | /
Cc1cccc(C)c1OCC(=O)NCc1ccccn1 | -4.2 | 1.2 | 3.1
CCC(=O)OCC(=O)[C@@]1(OC(=O)CC)[C@H](C)CC2C3C([C@@H](O)C[C@@]21C)[C@@]1(C)C=CC(=O)C=C1C[C@H]3Cl (stereo not given in full) | 40.6 | / | -0.3
C[C@H]1CN([C@@H](C)CO)C(=O)Cc2cc(NC(=O)Nc3cccc4ccccc34)ccc2O[C@@H]1CN(C)Cc1ccccc1 | 49.6 | 2.3 | 3.7
CC(=O)NCCCN(CCCCN(CCCNC(=O)/C=C/c1ccc(O)cc1)C(C)=O)C(=O)/C=C/c1ccc(O)cc1 | -0.6 | 1.9 | 40.5*
CSc1sc(C(=O)Sc2ccccc2)cc1S(=O)(=O)C(C)C | 106.4* | 1.1 | /
CC1OC(Oc2cc(O)c(C3OC(C)C(O)C(O)C3O)c3oc(-c4ccc(O)cc4)cc(=O)c23)C(O)C(O)C1O (stereo not given) | / | / | 1.4
COc1cc(O)c2c(c1)O[C@H](c1ccc(O)cc1)[C@@H](O)C2=O | / | / | 1.1
O=C(CSc1nnc2c(n1)[nH]c1ccccc12)NCc1ccccc1 | -1.1 | / | 1.0
O=C(CSc1nnnn1C1CCCCC1)Nc1ccccc1[N+](=O)[O-] | -6.1 | 1.5 | -0.1
O=C(CCCN1C(=O)c2ccccc2C1=O)Nc1cccc(Cl)c1 | -8.5 | / | 0.4
C[C@H]1CN([C@@H](C)CO)C(=O)c2cc(NC(=O)Nc3ccccc3)ccc2O[C@@H]1CN(C)Cc1ccc(C(F)(F)F)cc1 | ? | 0.9 | /
COc1ccc(OC)c(NC(=O)CSc2nc3sc4c(c3c(=O)n2-c2ccccc2)CCCC4)c1 | 55.3 | -3.0 | 7.6
Cc1ccc(C)c(NC(=O)CSc2nc(-c3ccccc3)cc(C(F)(F)F)n2)c1 | 27.3 | / | 1.1
COc1cccc(C(=O)NC(c2ccc([N+](=O)[O-])cc2)c2c(O)ccc3ccccc23)c1 (stereo not given) | 113.8* | / | -1.1
C[C@@H]1CN([C@@H](C)CO)C(=O)Cc2cc(NC(=O)NC3CCCCC3)ccc2O[C@@H]1CN(C)Cc1ccc(Cl)c(Cl)c1 | 110.7* | / | 1.3
O=C(CN1C(=O)c2ccccc2S1(=O)=O)Nc1ccc2c(c1)OCCO2 | -7.6 | / | -1.4
O=C(COc1cccc2ccccc12)Nc1ccccc1C(=O)O | -7.7 | 1.9 | -1.6
Cc1sc(NC(=O)c2ccccc2)c(C(=O)N2CCCCC2)c1C | 19.2 | -1.2 | /
O=C(CSc1nnc(-c2cccc3ccccc23)n1-c1ccccc1)NC1CC1 | 1.4 | 0.5 | -5.3
COC(=O)c1ccccc1NC(=O)c1ccc(NC(=O)CSc2ccc(C)cc2)cc1 | 11.8 | / | 6.9
C[C@H]1CN([C@@H](C)CO)C(=O)c2cc(NC(=O)C3CCCCC3)ccc2O[C@H]1CN(C)Cc1ccc(C(=O)Nc2ccccc2N)cc1 | 110.4* | -3.5 | /
C[C@H](CO)N1C[C@H](C)[C@H](CN(C)Cc2ccc(Oc3ccccc3)cc2)Oc2ccc(NS(=O)(=O)c3ccccc3)cc2CC1=O | 96.5* | -1.1 | 5.7
COC(=O)c1cccc(COC(=O)c2cc(=O)[nH]c3ccccc23)c1 | 15.5 | / | 1.3
Nc1c(Cl)cc(NC(=O)CCCC(=O)O)cc1Cl | -8.4 | 2.6 | 9.7
N#Cc1c(NC(=O)C2CC(c3ccccc3O)=NO2)sc2c1CCCC2 (stereo not given) | -8.5 | / | -3.3
CCn1c2ccccc2c2cc(CNCCc3ccc(Cl)cc3)ccc21 | 112.9* | -11.5 | /
